The source of these data is PubChem BioAssay AID492953 (The Scripps Research Institute Molecular Screening Center, 2010).

Each structure is given as a SMILES string. Out of some 340,000 compounds screened, about 4,200 (1.2%) were called active. Shown is part of a subset that was picked to be rich in actives. Values without a mark were called inactive.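 How the source made its calls: active means inhibition above the mean of all tested compounds plus 3 SD (cut at about 24% in these data); inactive means the rest.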

Chain of Platelet-activating factor acetylhydrolase IB subunit alpha2 (Homo sapiens) (P68402 whole entry, looked up): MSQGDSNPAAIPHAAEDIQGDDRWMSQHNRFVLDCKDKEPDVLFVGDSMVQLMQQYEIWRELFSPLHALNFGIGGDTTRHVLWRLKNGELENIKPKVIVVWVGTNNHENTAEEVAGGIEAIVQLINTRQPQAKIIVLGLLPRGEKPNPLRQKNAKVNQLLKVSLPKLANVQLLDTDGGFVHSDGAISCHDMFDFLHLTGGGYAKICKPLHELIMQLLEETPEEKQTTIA

This test concerns the target Platelet-activating factor acetylhydrolase IB subunit alpha2 (Homo sapiens) (UniProt P68402). Briefly: inhibition of PAF acetylhydrolase 1b subunit 2 – biochemical, fluorescence polarization, human, primary screen (AID 492953).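 Further: 0% = enzyme with DMSO and 100% = wells lacking PAFAH1B2.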 The note with it: recombinant PAFAH1B2, FP-rhodamine activity probe, at 3.39 µM, stronger effect = higher value. For orientation: Polarisation of emitted light reports the rotation of a fluorescent probe.
What is called inhibition is the drop in the measured response relative to a control, in per cent. `COc1ccccc1N1CCN(S(=O)(=O)c2ccc3c(c2)NC(=O)CS3)CC1`: the inhibition is -1.51%.
Consider `CN(C)CCNC(=O)c1ccc(Cl)c2cc3ccccc3nc12`, for which the inhibition is -1.08%.
On to `O=C(CNC(=O)c1cc(S(=O)(=O)N2CCOCC2)ccc1N1CCCC1)Nc1ccc(F)c(F)c1`, for which the inhibition is -4.31%.
With `O=C(Nc1ccccc1)O/N=C1/CCCc2occc21` the figure was 5.12%; with `O=C(CSc1nc(C2CC2)nc2ccccc12)Nc1cccc(O)c1`, -0.49%.
With `CC(Oc1ccc(Cl)cc1)C(=O)OCC(=O)Nc1ncc(Cl)cc1Cl` (stereo unspecified) the figure was 30.6% (active); with `COc1ccc2c(c1)c(=Cc1ccc(N(C)C)cc1)c1cc(-c3ccccc3)[n+](C)n12`, -27.4%; with `CC(=O)c1sc(NC(=O)CCN2C(=O)C3CC=CCC3C2=O)nc1-c1ccccc1` (stereo unspecified), -3.33%.
As for `O=C1Nc2cc(Cl)c(Cl)cc2N(O)N1c1cc(Cl)cc(Cl)c1`, the inhibition is 6.99%.
With `O=C(c1cc2c(s1)CCC2)N1CCN(c2ccccc2)CC1` the figure was 1.7%.
With `C/C(=N\OCC(=O)O)c1ccc(Cl)cc1` the figure was 9.56%; with `Nc1ccn(C2CC(O)C(CO)O2)c(=O)n1` (stereo unspecified), 4.72%; with `CCc1ccc2nc3sc(C(=O)Nc4nnc(CC)s4)c(N)c3cc2c1`, 32.2% (active).
With `O=C(COC(=O)Cn1[nH]c(=O)c2ccccc2c1=O)Nc1ncc(Cl)cc1Cl` the figure was 2.27%; with `C/C(=N\NC(=O)Cc1ccccc1[N+](=O)[O-])c1cccnc1`, 4.87%.
As to `Cc1cc(=O)[nH]c(SCc2cccc(F)c2)n1`, the inhibition was 3.14%.
With `C=CCN(c1ccc(Cl)cc1)S(=O)(=O)c1cccc(C(=O)OCC(=O)N(C)C)c1` the figure was 27.3% (active).
With `C=CCn1c(SCC(=O)NC)nnc1C12CC3CC(CC(C3)C1)C2` the figure was 4.85%; with `COc1ccc(/C=N/N(C)C2=NS(=O)(=O)c3ccccc32)cc1OC`, 12%; with `Cc1ccc(NC(=O)CCCNC(=O)c2ccc(Cl)cc2)cc1S(=O)(=O)N1CCOCC1`, 2.83%.
In the case of `COc1ccccc1CCNC(=O)C1CCN(C(=O)/C=C/c2ccccc2)CC1`, the inhibition was 10.8%.
With `CC(Oc1ccc2c(-c3ccccc3)cc(=O)oc2c1)C(=O)NC(Cc1c[nH]c2ccccc12)C(=O)O` (stereo unspecified) the figure was 69.3% (active).
For the compound `Cc1ccc(NS(=O)(=O)c2ccc(N/N=C/c3ccccc3OCC(=O)O)c([N+](=O)[O-])c2)c(C)c1`, the inhibition was 4.33%.
With `O=C(CNC(=O)OCc1ccccc1)Oc1cc2oc(=O)cc(-c3ccccc3)c2cc1Cl` the figure was 45.7% (active); with `O=C(NC(=O)c1ccc(Cl)c(Cl)c1)OC1CCS(=O)(=O)C1` (stereo unspecified), -3.52%; with `C=CCOc1ccc(/C=N/n2cncn2)cc1OC`, 6.27%.
Consider `CC(=O)N1CCC(C(=O)OCc2ccc(Cl)cc2)(c2ccccc2)CC1`, for which the inhibition was 7.86%.
Turning to `Cc1ccc(NS(=O)(=O)c2ccc3c(c2)NC(=O)CO3)cc1`, the inhibition is 19.2%.
With `CCCNC(=O)NC(=O)COC(=O)CC(NC(N)=O)c1ccc(Cl)cc1` (stereo unspecified) the figure was 2.08%.
With `CCn1c(SCC(=O)NC2CC2)nnc1-c1ccccn1` the figure was 8.43%; with `COc1ccc(-c2cc(C(=O)NC(Cc3c[nH]c4ccccc34)C(=O)O)c(C)o2)cc1OC` (stereo unspecified), 9.21%.
With `CC(=O)Nc1ccc(S(=O)(=O)NC2(C(F)(F)F)C(=O)Nc3c2c(=O)[nH]c(=O)n3Cc2ccccc2)cc1` (stereo unspecified) the figure was 24.4% (active); with `Nc1ccc2c(c1)C(=Cc1cccnc1)c1ccccc1-2`, 6.17%.
Consider `CC(NC(=O)Nc1cccc([N+](=O)[O-])c1)c1ccc2c(c1)OCO2` (stereo unspecified), for which the inhibition was 0.41%.
Regarding `C=CCn1c(C(C)NC(=O)CC)nc2ccccc21` (stereo unspecified), the inhibition was 0.58%.
With `COc1ccc(CC(=O)Nc2nc(-c3ccc(F)c(F)c3)cs2)cc1OC` the figure was 4.28%.
With `CCCc1[nH]nc2c1C(c1ccc(Br)s1)C(C#N)=C(N)O2` (stereo unspecified) the figure was 19.3%.
For `Cc1ccc(S(=O)(=O)N(CCCN(C)C)Cc2ccc3c(c2)OCO3)cc1`, the inhibition is 1.52%.
With `COc1ccc(S(=O)(=O)N2CCOC2CNC(=O)C(=O)NCc2ccncc2)cc1C` (stereo unspecified) the figure was 1.87%; with `NS(=O)(=O)c1ccc(CCNC(=O)c2ccc(Cl)cc2[N+](=O)[O-])cc1`, -2.98%.
In the case of `Cc1ccc(CCN2CC(C(=O)NCCc3ccccc3)CC2=O)cc1` (stereo unspecified), the inhibition is 7.51%.
With `O=C1CCC/C=C/C[C@@H](CC(=O)N(CCO)Cc2ccccc2)C(=O)NC[C@H](c2ccccc2)O1` the figure was -0.45%; with `Cc1cc2oc(=O)cc(CN3CCN(Cc4ccccc4)CC3)c2cc1C`, -2.46%; with `N/C(=N\OC(=O)CCc1ccccc1)c1cccnc1`, 1.52%.
With `Cc1ccc(S(=O)(=O)n2nc(OC(=O)C(C)(C)C)cc2N)cc1` the figure was 24.3% (active); with `CC1CC(=S)Nc2ccccc2N1Cc1ccccc1` (stereo unspecified), 7.13%; with `O=S(=O)(Nc1ncnc2sccc12)c1cccc(F)c1`, -0.25%.
Take `CC(=O)c1cccc(NC(=O)N2CCCC2C(=O)NCCc2ccccc2)c1` (stereo unspecified): the inhibition is 4.97%.
With `O=C(OCC(=O)N1CCN(C(=O)c2ccco2)CC1)c1ccc(Cl)c(Cl)c1` the figure was 2.92%.
With `O=C(Cc1ccc(S(=O)(=O)N2CCOCC2)s1)Nc1ccc(Br)c(C(F)(F)F)c1` the figure was -4.41%; with `O=c1ccc2c(-c3ccccc3S(=O)(=O)O)c3ccc(O)c(O)c3oc-2c1O`, 26.6% (active); with `Cc1nn(-c2ccc(F)cc2)c(Cl)c1/C=C(/CCC(=O)O)c1nc2ccccc2s1`, 4.71%.
Regarding `COc1cc2c(cc1OC)C1C(=O)c3cc(OS(C)(=O)=O)c(OC)cc3C1N(C)C2=O` (stereo unspecified), the inhibition was 0.81%.
For the compound `O=C(Nc1ccccc1)C1CC(=O)n2c(nc3ccccc32)N1` (stereo unspecified), the inhibition is -1.27%.
Regarding `Cc1cc(C)cc(NC(=O)C(OC(=O)c2ccc(O)cc2)c2ccccc2)c1` (stereo unspecified), the inhibition was -4.34%.
Take `CC(=O)Nc1ccc(S(=O)(=O)Oc2ccc(Br)cc2C(=S)N2CCOCC2)cc1`: the inhibition is 0.45%.
With `Cc1ccc(OCCNC(=O)CCNS(=O)(=O)c2ccc(Br)cc2)cc1` the figure was 24.2% (active).
For the compound `COc1ccc(-c2cc(=O)oc3cc(OCC(=O)N[C@@H](Cc4c[nH]c5ccccc45)C(=O)O)ccc23)cc1`, the inhibition is 4.23%.
With `C/C(Cn1nnc2ccccc21)=N\OC(=O)c1cc(F)c(F)cc1Cl` the figure was 25.1% (active); with `COc1ccc(CCNC(=O)c2ccc(NC(=O)CC3SC(N4CCCCC4)=NC3=O)cc2)cc1OC` (stereo unspecified), 1.09%.
With `CC(C)C[C@H]1CN([C@@H](CC(C)C)CN2CCC[C@@H]2CN2C(=O)C(=O)NC[C@@H]2Cc2ccccc2)C(=O)C(=O)N1CCc1ccccc1` the figure was 1.5%; with `Cc1ccc(S(=O)(=O)NCCCn2ccnc2)cc1C(=O)NC(C)C`, 2.08%; with `O=C(NCc1cccc(C(F)(F)F)c1)c1cccc(S(=O)(=O)N2CCN(Cc3ccccc3)CC2)c1`, -9.49%.
With `CC(Oc1ccc(Cl)cc1)c1ccnn1S(C)(=O)=O` (stereo unspecified) the figure was 29.6% (active); with `CC/C(=C(/c1ccccc1)c1ccc(OCC[N+](C)(C)C)cc1)c1ccccc1`, 8.4%; with `CS(=O)(=O)Nc1ccccc1N=C(c1ccccc1)c1ccccc1`, 5.79%.
For the compound `CCOC(=O)[C@H]1[C@H]2COc3ccccc3[C@@H]2N2C(=O)CN(Cc3ccccc3)C(=O)[C@@]12C`, the inhibition was -3.13%.
With `COc1cccc2c1C(=O)c1c(O)c3c(c(O)c1C2=O)CC(O)(C(C)=NNC(=O)c1ccc(Cl)c(Cl)c1)CC3OC1CC(N)C(O)C(C)O1` (stereo unspecified) the figure was 52.5% (active).
In the case of `COc1cc(C(=O)Nc2cc(C(F)(F)F)ccc2-n2cncn2)cc(OC)c1OC`, the inhibition was -1.88%.
Take `Cc1cc(NC(=O)CSc2nc3ccccc3n2CC(C)C)no1`: the inhibition is 4.62%.
With `CCc1ccccc1NC(=O)Cc1cn(C)c2ccccc12`, the inhibition is 4.1%.
Consider `CCOc1cc(/C=N/NC(=O)c2cccc(S(=O)(=O)N3CCOCC3)c2)ccc1OCC(=O)N(C)C`, for which the inhibition is 2.5%.
With `O=C(NCC(c1cccs1)N1CCOCC1)c1cc(Cl)ccc1[N+](=O)[O-]` (stereo unspecified), the inhibition was 5.77%.
For the compound `O=C(Nc1nccs1)c1cc(S(=O)(=O)N2CCOCC2)c(Cl)cc1Cl`, the inhibition is -6.96%.
`CCC(CC)COC(=O)C1=C(C)NC(=O)NC1c1ccc([N+](=O)[O-])cc1` (stereo unspecified): the inhibition is 28.2% (active).
With `O=C(CNC(=O)c1ccc(-c2ccccc2)cc1)OCc1ccc(Cl)cc1` the figure was 1.38%; with `CCOCCOC(=O)C1=C(C)NC(=O)NC1c1ccc2c(c1)OCO2` (stereo unspecified), -0.7%; with `CCOC(=O)C1CCN(C(=O)Nc2ccc(Cl)cc2)CC1`, 2.4%.
With `C=CC[C@@H](CC(=O)N[C@H](CO)Cc1ccccc1)C(=O)N[C@@H](COC(=O)[C@@H](CC=C)Cc1ccc(F)cc1)Cc1c[nH]c2ccccc12` the figure was -1.64%.
With `CCCCCCCCCCCC(=O)O` the figure was 30.2% (active).
Regarding `CCc1nnc(NC(=O)c2nc3nccc(C)n3n2)s1`, the inhibition was 7.37%.
With `CSC1=NC2(C)CCCCC2C12C=CC(=O)C=C2` (stereo unspecified), the inhibition is 24.6% (active).
With `Cc1nc2nc(C)c(NS(=O)(=O)c3ccc(C(C)(C)C)cc3)c(=O)n2[nH]1` the figure was 16.3%; with `CN(C)C(=O)COC(=O)c1cccc(S(=O)(=O)N2CC3(C)CC2CC(C)(C)C3)c1` (stereo unspecified), 15.9%.
As to `COC(=O)C1=C(N)Oc2cc(C)[nH]c(=O)c2C1c1ccc(Cl)cc1` (stereo unspecified), the inhibition was -2.03%.
With `Cc1c(C(=O)NC2CCCCC2)oc2ccccc12` the figure was 1.03%.
